Assay results taken from PubChem BioAssay.
A number with no mark means an inactive call. Active and inactive are the calls of the source. Cut-off read from the data, not from the text of the source, unless noted: active = inhibition above about 36%; inactive = the rest.

Legend:
[1] = test system: transactivating tegument protein VP16 (Human herpesvirus 1); experiment: compounds suppressing VP16-driven luciferase signal – cell-based, luminescence, single concentration, counter-screen for SRC2 inhibitor project (AID 652007); conditions: cell-based VP16 transactivation luciferase reporter, at 8.9 µM, stronger effect = higher value
[2] = target: Nuclear receptor coactivator 2 (Homo sapiens) (UniProt Q15596); experiment: inhibition of GAL4-SRC2 driven luciferase expression – cell-based, luminescence, HEK293, triplicate, confirmation (AID 652008;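 active = mean inhibition above 46.5%, the solvent-only control mean plus 3 SD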;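 note: 0% = DMSO-treated cells and 100% = Gossypol at 36 µM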); conditions: HEK293 GAL4-SRC2 luciferase reporter, at 8.9 µM, stronger effect = higher value
Nuclear receptor coactivator 2 (Homo sapiens), sequence (Q15596 whole entry, looked up, the tested form may be a part): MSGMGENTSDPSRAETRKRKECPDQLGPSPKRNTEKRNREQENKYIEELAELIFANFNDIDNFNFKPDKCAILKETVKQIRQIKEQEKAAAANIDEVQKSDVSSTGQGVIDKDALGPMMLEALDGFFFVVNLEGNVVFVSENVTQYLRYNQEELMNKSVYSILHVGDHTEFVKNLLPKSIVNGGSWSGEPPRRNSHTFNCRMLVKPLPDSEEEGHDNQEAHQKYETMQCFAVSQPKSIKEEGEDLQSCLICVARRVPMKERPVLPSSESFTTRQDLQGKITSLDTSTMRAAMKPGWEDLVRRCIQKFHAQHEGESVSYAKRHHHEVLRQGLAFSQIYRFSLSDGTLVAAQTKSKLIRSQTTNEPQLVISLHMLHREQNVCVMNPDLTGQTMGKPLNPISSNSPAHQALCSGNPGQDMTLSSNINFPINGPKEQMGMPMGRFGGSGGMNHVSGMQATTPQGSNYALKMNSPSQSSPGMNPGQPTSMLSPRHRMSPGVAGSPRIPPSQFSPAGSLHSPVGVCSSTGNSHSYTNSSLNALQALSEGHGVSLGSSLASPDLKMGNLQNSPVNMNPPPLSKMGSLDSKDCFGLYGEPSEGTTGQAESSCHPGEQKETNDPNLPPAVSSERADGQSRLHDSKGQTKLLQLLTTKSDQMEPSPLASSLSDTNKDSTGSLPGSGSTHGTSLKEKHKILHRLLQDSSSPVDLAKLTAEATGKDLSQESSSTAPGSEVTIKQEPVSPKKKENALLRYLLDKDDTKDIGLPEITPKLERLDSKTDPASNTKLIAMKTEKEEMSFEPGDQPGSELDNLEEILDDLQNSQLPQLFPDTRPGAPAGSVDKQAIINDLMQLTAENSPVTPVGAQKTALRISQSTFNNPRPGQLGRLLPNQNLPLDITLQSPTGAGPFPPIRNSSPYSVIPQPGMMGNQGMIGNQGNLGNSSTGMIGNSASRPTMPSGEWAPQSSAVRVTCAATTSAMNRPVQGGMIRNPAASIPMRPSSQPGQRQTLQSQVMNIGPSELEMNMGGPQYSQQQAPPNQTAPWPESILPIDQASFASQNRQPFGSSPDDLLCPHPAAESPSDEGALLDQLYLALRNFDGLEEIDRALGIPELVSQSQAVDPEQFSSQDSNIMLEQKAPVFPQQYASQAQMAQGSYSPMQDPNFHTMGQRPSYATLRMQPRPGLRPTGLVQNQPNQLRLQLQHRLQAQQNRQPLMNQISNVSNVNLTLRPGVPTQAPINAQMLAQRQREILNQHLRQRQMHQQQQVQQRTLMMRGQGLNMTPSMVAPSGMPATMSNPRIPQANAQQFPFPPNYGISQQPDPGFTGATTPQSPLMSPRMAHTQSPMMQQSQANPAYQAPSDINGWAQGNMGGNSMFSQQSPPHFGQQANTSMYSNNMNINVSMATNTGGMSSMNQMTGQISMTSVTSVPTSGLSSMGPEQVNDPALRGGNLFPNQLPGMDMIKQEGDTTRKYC

SMILES | inhibition [1] | inhibition [2]
O=c1c2ccccc2sn1-c1ccccc1 | -5.09% | -17.8%
CNC(=O)c1nnsc1S(=O)(=O)c1ccc(Cl)cc1 | 49.1% (active) | 49.1% (active)
O=C1CSC(c2ccc([N+](=O)[O-])cc2)N1c1ccc(O)cc1 (centres undefined) | 5.23% | -13.8%
COC(=O)C1Cc2ccccc2CN1C(=O)CCl (centres undefined) | 27.7% | 33.2%
O=S(=O)(c1ccccc1)N1CCC(O)(CSc2ccc(F)cc2)CC1 | -1.83% | 13.4%
CC(C)OC(=O)c1ccc(NCc2cc(O)ccc2O)cc1 | 51.7% (active) | 54.8% (active)
O=C(Nc1ccc2c(c1)OCCO2)NC1(C(F)(F)F)Oc2ccccc2O1 | -12.8% | 43.7%
CCOc1cccc(NC(=O)C2CC(=O)N(c3ccc(F)cc3)C2)c1 (centres undefined) | 6.75% | -14.1%
Cc1cc(=O)c2ccccc2n1Cc1ccccc1 | -10.6% | 18.6%
O=C(Nc1nccs1)c1cc2c(s1)CCCCC2 | 0.43% | 38.7%
CCCCSc1nc(C)cc(SCC(=O)N/N=C/c2cccc(OC)c2O)n1 | -16.2% | 22.5%
S=C(NCc1ccc(Cl)cc1)NC1CCN(Cc2ccccc2)CC1 | -17.5% | 19.2%
C=CC[C@]12CC=CC(=O)[C@@]1(O)O[C@H](c1ccc(OC)c(OC)c1)[C@H]2C | 22.7% | 32%
COc1cccc(CNc2nc(NCC3CC3)nc3ccsc23)c1OC | -3.78% | 18.8%
CCOC(=O)c1ccc(-c2ccc(N3C(c4cccc(OC)c4)=Cc4ccc(F)cc4C3CC(C)=O)cc2)cc1F (centres undefined) | -0.77% | 21.3%
Cc1nc(N/N=C/c2ccccn2)sc1C | 29.8% | 60.2% (active)
O=C(O)CCC(=O)Nc1ccc(NC(=O)c2ccc(Cl)cc2Cl)c(Cl)c1 | -5.8% | -2.71%
